# Hit rate of the full screen: of about 48,000 compounds, about 13,000 (27%) showed an effect of 50% or more. The list shows a part of the results.
# System: Wolbachia pipientis
# Assay: Anti-Wolbachia Cell-Based Screen
# Type: functional
# Set-up: scale not given: in the data most compounds retested in dose-response had high values
# Conditions: 5 µM
row,Structure (SMILES),Percent Effect [%]
1,CCCN1CCC(c2nc3ccc(C)cn3n2)CC1.O=C(O)C(F)(F)F,104.2
2,Cc1ccccc1CNC(Cn1cncn1)c1ccccc1 (stereo not given),16.93
3,COCCN1CC[C@]2(CN(Cc3ccccn3)C[C@H]2C)C1=O.O=C(O)C(F)(F)F.O=C(O)C(F)(F)F,-7.652
4,O=C(NC[C@H]1C[C@@H]2CCN1C[C@@H]2CN1CCOCC1)Nc1ccsc1,0.8179
5,CN(C)C(=O)C1CCC2(CCNCC2)C1.O=C(O)C(F)(F)F (stereo not given),-33.97
6,Cc1cc(Cl)ccc1C(=O)C1CCCN(Cc2cnc(N(C)C)s2)C1 (stereo not given),5.845
7,CN(C)C(=O)CN1CC[C@H]2[C@H]1CCN2c1ncccn1.O=C(O)C(F)(F)F.O=C(O)C(F)(F)F,-4.997
8,NCC1(c2cccc(C(F)(F)F)c2)CCOCC1,-0.8853
9,Cc1n[nH]c(C)c1CC(=O)N1CCCN(C)C2(CCN(C)CC2)C1,0.449
10,Cc1ccc2nc(C)c(C)c(C(=O)N[C@H]3COC[C@@H]3N3CCCC3)c2c1,-0.09991
11,NC(=O)C1CN(C(=O)Cc2cccnc2)CCN(C2CCOCC2)C1 (stereo not given),108.4
12,Cc1nnc(N2CCCC3(CN(Cc4ccncc4)CCO3)C2)o1.O=C(O)C(F)(F)F.O=C(O)C(F)(F)F (stereo not given),-4.396
13,O=C(O)CC(O)(CC(=O)O)C(=O)O.O[C@@]1(c2ccccn2)CC[C@H]2CN(Cc3ccccn3)C[C@H]21,115.3
14,CN1CCN(S(C)(=O)=O)Cc2cccnc21,126.5
15,O=C(O)C(F)(F)F.O=C(O)C(F)(F)F.OCCN1CC2(CCN(c3ccccc3)C2)C1,6.244
16,CCc1noc(CN(C)CCC(=O)Nc2ccc(C#N)c(Cl)c2)n1,4.268
17,O=C(O)C(F)(F)F.O=C(O)C(F)(F)F.O=C1CC2(CCN(Cc3cccnc3)C2)CN1c1cncnc1 (stereo not given),-5.386
18,COCCN1CCC2(C1)CN(c1ncc(F)cn1)C2.O=C(O)C(F)(F)F,4.032
19,COc1cccc(CC(C)NCC(=O)Nc2ccccc2C)c1 (stereo not given),0.2022
20,CN(C)CCN1CCN(Cc2nccs2)Cc2cccnc21.O=C(O)C(F)(F)F.O=C(O)C(F)(F)F.O=C(O)C(F)(F)F,88.3
21,CN1CCO[C@@H]2CN(S(=O)(=O)c3cccnc3)C[C@@H]2C1.O=C(O)C(F)(F)F.O=C(O)C(F)(F)F,131.4
22,O=C(O)C(F)(F)F.c1cnc(N2CCO[C@@H]3CN(Cc4ccoc4)C[C@@H]3C2)nc1,98.59
23,CC(c1ccccc1F)N1CCN(C(=O)Cc2ccncc2)CC1 (stereo not given),-4.813

row,Structure (SMILES),Percent Effect [%]
1,O=C(NCC1CC1)[C@@H]1C[C@@H]2OCCN[C@@H]2C1.O=C(O)C(F)(F)F,8.68
2,CC(=O)NC(C)C(=O)NCc1ccc(N2CCNC(=O)C2)cc1 (stereo not given),100.5
3,CN1CC[C@@H]2OC[C@H](C(=O)N(C)Cc3ccccn3)C[C@@H]2C1.O=C(O)C(F)(F)F.O=C(O)C(F)(F)F,91.38
4,Cc1cccc(-n2nnnc2C2(NCc3ccco3)CCCCC2)c1,79.56
5,CN(c1ncccc1C#N)C1CCN(CCc2ccncc2)CC1,-9.489
6,CC(C)c1nc(CC(=O)N2CCN(C)CC2c2ccccc2)cs1 (stereo not given),13.34
7,COC(=O)c1ccc(C2SCC(=O)Nc3ccsc32)cc1 (stereo not given),-2.415
8,Cc1noc(C)c1CN1C[C@@H]2C[C@H](C(=O)NCC3CC3)N(C)[C@@H]2C1.O=C(O)C(F)(F)F.O=C(O)C(F)(F)F,97.39
9,CCNC(=O)CCC(=O)NC(C)Cc1ccccc1Br (stereo not given),15.31
10,COCCCNC(=O)c1cn(C(C)(C)C)c2ncccc12,120.5
11,CCCS(=O)(=O)N1CCc2c(COCC)cncc2C1.O=C(O)C(F)(F)F,0.2019
12,O=C(O)C(F)(F)F.O=C(O)C(F)(F)F.O=C(O)C(F)(F)F.c1cncc(CN2CCO[C@@H]3CN(Cc4ccoc4)CC[C@@H]3C2)c1,-22.75
13,O=C(NC[C@H]1C[C@@H]2CCN1C[C@@H]2CN1CCCCC1)Nc1ccsc1,3.271
14,c1cnc(Nc2ccc(C3CCCCN3)cn2)cn1 (stereo not given),123.5
15,Cc1cnc(N2CCCC3(CCCN3CC(=O)N(C)C)C2)nc1.O=C(O)C(F)(F)F (stereo not given),-1.71
16,O=C(c1ccoc1)N1CCO[C@@H]2CNC[C@@H]21,113.2
17,c1ccc(-c2cc(CN3C[C@H]4CC[C@H]3C4)on2)cc1,0.1259
18,CN(C)C(=O)CN1CCN(C(=O)Cc2csc(-c3ncccn3)n2)CC1,-5.623
19,CCN1CCC2(CCC1=O)CN(c1nccc(N)n1)CCN2C (stereo not given),-7.397
20,Cl.NC1(c2nc(C(F)(F)F)cc(=O)[nH]2)CCCC1,-15.07
21,CCCn1nc(C)c(-c2cncn2CC2(N(C)C)CCC(C)CC2)c1C (stereo not given),117
22,Cl.Cl.c1cc(CN2CCO[C@@H]3CNC[C@@H]32)cs1,-7.592
